High-throughput results as filed in PubChem BioAssay.
MCL1-BIM inh: inhibitors of MCL1 binding to BIM-BH3, primary screen, biochemical, fluorescence polarization; Induced myeloid leukemia cell differentiation protein Mcl-1 (Homo sapiens), Q07820; GST-MCL1 / FITC-Bim-BH3 fluorescence polarization; inhibition, % at 10.9 µM; 320,000 compounds, 0.68% hits;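 active = inhibition above the mean inhibition of all tested compounds plus 3 SD, set per campaign, cut at about 40% in these data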;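 also: higher means more loss of mP so more displacement of Bim peptide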
Bcl-xL primary: inhibitors of human Bcl-xL, primary screen, biochemical, fluorescence polarization, HTS. AID 2129, 2009. 320,000 compounds, 0.7% hits. GST-Bcl-xL / FITC-Bim BH3 peptide fluorescence polarization. inhibition, % at 10.9 µM;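 active = inhibition above the mean of all tested compounds plus 3 SD, cutoff set per campaign, cut at about 30% in these data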;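 also: inhibitors lower millipolarization by displacing the labeled peptide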
Target sequence (Q07817 whole entry, looked up): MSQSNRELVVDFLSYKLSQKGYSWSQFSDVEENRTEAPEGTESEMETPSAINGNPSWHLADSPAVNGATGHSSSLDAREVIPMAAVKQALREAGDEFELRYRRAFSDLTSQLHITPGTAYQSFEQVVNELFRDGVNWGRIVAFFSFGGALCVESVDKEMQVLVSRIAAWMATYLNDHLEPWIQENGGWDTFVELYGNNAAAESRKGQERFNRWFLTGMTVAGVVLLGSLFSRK
GLD-1 TGE inh: GLD-1/TGE RNA complex disruptors, primary screen, biochemical, fluorescence polarization. Female germline-specific tumor suppressor gld-1 (Caenorhabditis elegans), Q17339. purified GLD-1 + fluorescein TGE RNA. inhibition, % at 5.96 µM. 320,000 compounds, 0.44% hits. AID 2280, 2010;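 active = percent inhibition above a per-plate cutoff, the plate mean of test compounds plus 3 SD, cut at about 30% in these data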
EBV gp42 block: Epstein-Barr virus gp42 inhibitors, primary screen, biochemical, uHTS, fluorescence polarization; Fluorescence polarization binding assay, mP read-out; Glycoprotein 42 (Epstein-Barr virus (strain AG876)), Q1HVG2; inhibition, % (tested at 21.74 µM); 220,000 compounds, 0.42% hits; in the data active = inhibition above about 50%
Target sequence (Q1HVG2 whole entry, looked up): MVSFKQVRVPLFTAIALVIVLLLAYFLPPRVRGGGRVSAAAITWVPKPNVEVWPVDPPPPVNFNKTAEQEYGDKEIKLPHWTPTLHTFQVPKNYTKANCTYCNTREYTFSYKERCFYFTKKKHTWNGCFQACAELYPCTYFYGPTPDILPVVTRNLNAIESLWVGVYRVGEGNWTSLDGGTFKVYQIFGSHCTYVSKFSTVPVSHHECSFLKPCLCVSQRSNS
MEX-5 binding: MEX-5 zinc finger RNA-binding disruptors – biochemical, C. elegans, fluorescence polarization, MLPCN library, primary screen; Zinc finger protein mex-5 (Caenorhabditis elegans), Q9XUB2; MEX-5/FITC-TCR2 RNA binding; hits give low values; activity score (negative = inhibition of binding), % at 10 µM; 300,000 compounds, 0.38% hits; AID 1832, 2009;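 active = inhibition past about -25% in most replicates, and total fluorescence under double the plate's negative control median, limit read from the data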
GLD-1 TGE cf: GLD-1/TGE RNA binding inhibitors, retest, confirmation, biochemical, fluorescence polarization, triplicate | GLD-1/FL-TGE RNA fluorescence polarization | AID 2459, 2010 | shares compounds with GLD-1 TGE inh | inhibition, % at 5.96 µM | 550 compounds, 10% hits;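 active = average inhibition across triplicates above the hit cutoff set in the primary screen, cut at about 32% in these data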
Each line names hits and unclear results; the compound was inactive in the other large screens (follow-up assays come after a bar, where shown). In the library only some 1.3% were active in any assay of this set; here they are far more common.

Nc1nc(-c2ccccc2)c(N=Nc2ccccc2Cl)s1	GLD-1 TGE inh 159 | GLD-1 TGE cf inactive
O=C(COC(=O)c1ccccn1)Nc1ncc(C(F)(F)F)cc1Cl	none
COc1ccccc1C(CC(=O)Nc1ccc(C)c(C)c1)c1ccc(OC(C)C)cc1 (stereo unspecified)	none
CCN1CCN(C(=O)C(C)Nc2cc(Cl)c(OC)cc2OC)CC1 (stereo unspecified)	MCL1-BIM inh 48, Bcl-xL primary 53, GLD-1 TGE inh 36 | GLD-1 TGE cf inactive
CC(=O)Nc1ccc(S(=O)(=O)NCc2ccc3c(c2)cc(C)n3C)cc1	Bcl-xL primary 34, GLD-1 TGE inh 44 | GLD-1 TGE cf inactive
C[C@@H]1O[C@@H](OCCC(=O)O)[C@H](O)C[C@H]1O	none (no result: MCL1-BIM inh, Bcl-xL primary, EBV gp42 block, MEX-5 binding)
Cc1ccc(C)c(NC(=S)NCc2ccc3[nH]c4c(c3c2)CCCC4)c1	Bcl-xL primary 55, GLD-1 TGE inh 59 | GLD-1 TGE cf inactive
CCc1nnc(SCC(=O)Nc2ccc3ccccc3c2)n1N	none (no result: MCL1-BIM inh, Bcl-xL primary, EBV gp42 block, MEX-5 binding)
Cc1cc(NC(=O)Cn2nc([N+](=O)[O-])c(Br)c2C)no1	none
Fc1ccc(-c2nc3c(Cl)cc(C(F)(F)F)cn3c2Cl)cc1	GLD-1 TGE inh 38, MEX-5 binding -26 | GLD-1 TGE cf inactive
N#Cc1c(NCCO)nc(NCc2ccccc2)c2c1CCN(Cc1ccccc1)C2	MCL1-BIM inh 50, Bcl-xL primary 46, GLD-1 TGE inh 36 | GLD-1 TGE cf inactive
COc1cccc(CC2(CO)CCN(Cc3cccn3-c3cccnc3)CC2)c1	none
O=C(CN1C(=O)COc2ccccc21)N1CCc2ccccc2C1	none
CCN(Cc1ccncc1)C(=S)Nc1c(C)cccc1C	MCL1-BIM inh 47, Bcl-xL primary 44, GLD-1 TGE inh 37 | GLD-1 TGE cf inactive
CC(=O)[C@@H]1[C@@H]2C(=O)N(C3CCCCC3)C(=O)[C@@H]2C2c3ccccc3C=CN21 (stereo partly specified)	GLD-1 TGE inh 32 | GLD-1 TGE cf 37
CCc1ccc(CN(C)C(=O)CCc2nc3ccccc3n(-c3ccc(OC)cc3)c2=O)cc1	none
Cc1ccc(-c2nc(-c3ccncc3)no2)cc1C	GLD-1 TGE inh 37 (no result: EBV gp42 block) | GLD-1 TGE cf inactive
O=C1CS/C(=C\[N+](=O)[O-])N1c1ccccc1	GLD-1 TGE inh 35, MEX-5 binding -45 | GLD-1 TGE cf 56
CCN1CCc2c(C#N)c(N3CCCCC3)nc(NCc3ccccc3)c2C1	none
Cc1cc2cc(CNC(=O)c3ccc(Br)o3)ccc2n1C	GLD-1 TGE inh 38 | GLD-1 TGE cf inactive
CCOC(=O)C1=C(Cc2ccc(Cl)cc2)C(=O)c2ccccc2C1=O	GLD-1 TGE inh 33 | GLD-1 TGE cf inactive
CN(CCc1ccccc1)C1CCCN(S(=O)(=O)N(C)C)C1 (stereo unspecified)	GLD-1 TGE inh 65 (no result: EBV gp42 block) | GLD-1 TGE cf inactive
CCN1C=C(Cc2ccc(F)cc2)C2=C(C1)C(c1ccc(F)cc1)C(C#N)=C(N)O2 (stereo unspecified)	GLD-1 TGE inh 41 | GLD-1 TGE cf inactive
Cc1ccc(-c2ccc(/C=N/N3C(=O)C4C5C=CC(CC5)C4C3=O)o2)c([N+](=O)[O-])c1 (stereo unspecified)	none
O=C(CN1CCCC1)Nc1c(Cl)cccc1Cl	none (no result: EBV gp42 block)
O=C(CN1CCC(NC(=O)C2CCCCC2)CC1)NCc1ccco1	none
O=C(CN1C(=O)NC2(CCCCCC2)C1=O)c1ccc(Cl)cc1	none (no result: EBV gp42 block, MEX-5 binding)
Cc1[nH]c2ccccc2c1C(=O)C(C)OC(=O)c1ccccc1NCCO (stereo unspecified)	GLD-1 TGE inh 45 (no result: EBV gp42 block) | GLD-1 TGE cf inactive
CCOC(=O)N1CCC(N(CCN(C)C)C(=S)Nc2cc(Cl)ccc2C)CC1	none
O=C(c1ccc(N2CCCC2=O)cc1)N1CCN(c2ccccc2O)CC1	none (no result: EBV gp42 block, MEX-5 binding)
COc1ccccc1C(=O)N/C(=C\c1cn(C)c2ccccc12)C(=O)N1CCCC1	none (no result: EBV gp42 block)
COCCNC(=O)c1cc(-c2ccccc2C)nn1CC1CC(c2cccnc2)=NO1 (stereo unspecified)	none (no result: MCL1-BIM inh, Bcl-xL primary, EBV gp42 block, MEX-5 binding)
CC(=O)c1ccc(NC(=O)CCn2c(=S)oc3ccccc32)cc1	GLD-1 TGE inh 43 (no result: EBV gp42 block) | GLD-1 TGE cf inactive
C=CCNC(=O)/C(C#N)=C/c1c(N2CCN(c3ccc(OC)cc3)CC2)nc2c(C)cccn2c1=O	GLD-1 TGE inh 33 (no result: EBV gp42 block) | GLD-1 TGE cf inactive
O=[N+]([O-])c1ccc(/C=N/Nc2ncccc2[N+](=O)[O-])s1	none (no result: EBV gp42 block)
S=C(Nc1ccccc1Cl)N(Cc1ccccc1)Cc1ccccn1	none
COc1ccc(/C=C2/NC(=O)N(CC(=O)Nc3cccc(C)c3)C2=O)cc1O	none
COc1ccccc1CNC(=O)COC(=O)/C=C/c1ccc2ccccc2n1	none (no result: MCL1-BIM inh, Bcl-xL primary, EBV gp42 block, MEX-5 binding)
COc1ccc(S(=O)(=O)Nc2ccccc2C(N)=O)cc1OC	none
O=C(COC(=O)/C=C/c1cccc(Cl)c1)Nc1ccccc1-c1ccccc1	GLD-1 TGE inh 47 | GLD-1 TGE cf inactive
CCOC(=O)N1CCC2(CC1)C(C#N)=C(N)Oc1c2sc2nc(C)cc(C)c12	none
CC1CCN(c2oc(-c3ccc(F)cc3)nc2C#N)CC1	GLD-1 TGE inh 34 (no result: EBV gp42 block) | GLD-1 TGE cf inactive
CC(=O)c1c(C)[nH]c(C(=O)OCC(=O)Nc2cc(Cl)ccc2[N+](=O)[O-])c1C	GLD-1 TGE inh 34 | GLD-1 TGE cf inactive
CCCCCCOC(=O)Cc1c(C)nc(-c2ccccc2)[nH]c1=O	none
Cc1cc2cc(CNC(=O)C3CCCC3)ccc2n1C	GLD-1 TGE inh 37 | GLD-1 TGE cf inactive
CSc1nn2c(C(F)(F)F)cc(C(F)(F)F)nc2c1C(=O)O	none
Cc1c(O)ccc(-c2n[nH]c(C(=O)O)c2-c2nc3ccccc3s2)c1O	GLD-1 TGE inh 44, MEX-5 binding -58 | GLD-1 TGE cf 51
O=C(COC(=O)C1CCC1)NCc1ccc(F)cc1	none (no result: EBV gp42 block)
O=C(Nc1ccc(Cl)cc1)Nc1ccc(N2CCC(C(F)(F)F)CC2)nc1	Bcl-xL primary 31, GLD-1 TGE inh 38 | GLD-1 TGE cf inactive
COc1ccc(C2=NN(c3ccc(C=O)cc3)C(c3ccccc3)C2)cc1 (stereo unspecified)	none (no result: EBV gp42 block)
Cc1cccnc1NC(=O)Nc1ccccc1	none
C/C(=C\C(=O)c1cccnc1)Nc1ccc(O)cc1	GLD-1 TGE inh 31 | GLD-1 TGE cf inactive
CC1CCN(C(=O)COC(=O)/C=C/c2ccco2)CC1	none (no result: MCL1-BIM inh, Bcl-xL primary, EBV gp42 block, MEX-5 binding)
CCCCc1ccc(-c2nc(NC(=O)C3C4CCC(O4)C3C(=O)O)sc2C)cc1 (stereo unspecified)	none
